According to PubChem BioAssay AID2165 (The Scripps Research Institute Molecular Screening Center, 2009):
Activity calls are given as the source filed them. No stated cut-off is given here; in the data, active means IC50 below about 9 µM; inactive means the rest.

System: Ba/F3 Cytotoxicity
Test: JAK2V617F project follow-up: kinase, reporter, cytotoxicity – HEL and Ba/F3 cells, late-stage follow-up (AID 2165)
Details: JAK2V617F panel: kinase, IRF1 reporter

Compound | IC50
N#CC(C#N)=Cc1cc(O)c(O)c(I)c1 | 8990 nM (active)
N#CC(C#N)=Cc1ccc(O)c(O)c1 | 2560 nM (active)
CC(C)[C@@H](CO)Nc1nc(Nc2cccc(Cl)c2)c2ncn(C(C)C)c2n1 | 950 nM (active)
